Screen size: about 5,500 compounds; about 2,000 (36%) were called active. Inconclusive results (about 18%) are left out. Rule as the data show it: active = normalized growth mostly below about 0.91 (no sharp cut-off); inconclusive = no clear call, values can overlap the other calls; inactive = mostly above about 0.92. Some of the results follow.
Experiment: chemical genetic growth profiling, strain panel (AID 1159580);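 also: tested at 20 µM; growth read once vehicle control cultures reached saturation at 30 °C; 1 = growth at the plate median or of vehicle wells; lower values mean less growth of the strain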
Details: growth OD
[1] = S. cerevisiae deletion strains, locus YHR030C, strain SLT2, stronger effect = lower value
[2] = S. cerevisiae deletion strains, locus YHR079C, strain IRE1, stronger effect = lower value
[3] = S. cerevisiae deletion strains, locus YJL095W, strain BCK1, stronger effect = lower value
[4] = S. cerevisiae deletion strains, locus YJR066W, strain TOR1, stronger effect = lower value
[5] = S. cerevisiae deletion strains, locus YLR113W, strain HOG1, stronger effect = lower value
[6] = S. cerevisiae deletion strains, locus YNL183C, strain NPR1, stronger effect = lower value
[7] = S. cerevisiae deletion strains, locus YOR231W, strain MKK1, stronger effect = lower value
[8] = S. cerevisiae deletion strains, locus YPL256C, strain CLN2, stronger effect = lower value
[9] = S. cerevisiae deletion strains, locus YDL101C, strain DUN1, stronger effect = lower value

Measured: normalized growth

CNCC[C@H](Oc1cccc2ccccc12)c1cccs1
inactive: [1] 0.991 | [2] 0.993 | [3] 1 | [4] 0.924 | [5] 1.02 | [6] 0.938 | [7] 0.988 | [8] 0.987

CNC(=O)Sc1c(-c2ccc(Cl)cc2)nn(C(=O)NC)c1SC
inactive: S. cerevisiae deletion strains, locus YAR019C, strain CDC15, stronger effect = lower value 0.979 | S. cerevisiae deletion strains, locus YBL105C, strain PKC1, stronger effect = lower value 0.961 | S. cerevisiae deletion strains, locus YBR135W, strain CKS1, stronger effect = lower value 0.949 | S. cerevisiae deletion strains, locus YBR136W, strain MEC1, stronger effect = lower value 0.952 | S. cerevisiae deletion strains, locus YBR160W, strain CDC28, stronger effect = lower value 0.961 | S. cerevisiae deletion strains, locus YDL017W, strain CDC7, stronger effect = lower value 0.949 | S. cerevisiae deletion strains, locus YDL028C, strain MPS1, stronger effect = lower value 0.941 | [9] 0.958 | S. cerevisiae deletion strains, locus YDL108W, strain KIN28, stronger effect = lower value 0.94 | S. cerevisiae deletion strains, locus YDL132W, strain cdc53, stronger effect = lower value 0.978 | S. cerevisiae deletion strains, locus YDR052C, strain DBF4, stronger effect = lower value 0.939 | S. cerevisiae deletion strains, locus YDR054C, strain cdc34, stronger effect = lower value 0.985 | S. cerevisiae deletion strains, locus YDR226W, strain ADK1, stronger effect = lower value 0.952 | S. cerevisiae deletion strains, locus YFL009W, strain cdc4, stronger effect = lower value 0.962 | S. cerevisiae deletion strains, locus YFL029C, strain CAK1, stronger effect = lower value 0.974 | S. cerevisiae deletion strains, locus YFR003C, strain YPI1, stronger effect = lower value 0.946 | S. cerevisiae deletion strains, locus YFR028C, strain CDC14, stronger effect = lower value 0.985 | S. cerevisiae deletion strains, locus YIL147C, strain SLN1, stronger effect = lower value 0.934 | S. cerevisiae deletion strains, locus YJL128C, strain PBS2, stronger effect = lower value 0.911 | S. cerevisiae deletion strains, locus YJR016C, strain ILV3, stronger effect = lower value 0.969 | S. cerevisiae deletion strains, locus YKL193C, strain SDS22, stronger effect = lower value 0.97 | S. cerevisiae deletion strains, locus YMR001C, strain CDC5, stronger effect = lower value 0.971 | S. cerevisiae deletion strains, locus YMR277W, strain FCP1, stronger effect = lower value 0.979 | S. cerevisiae deletion strains, locus YNL006W, strain LST8, stronger effect = lower value 0.971 | S. cerevisiae deletion strains, locus YNL161W, strain CBK1, stronger effect = lower value 0.954 | S. cerevisiae deletion strains, locus YNL207W, strain RIO2, stronger effect = lower value 0.964 | S. cerevisiae deletion strains, locus YNL222W, strain SSU72, stronger effect = lower value 0.969 | S. cerevisiae deletion strains, locus YOL078W, strain AVO1, stronger effect = lower value 0.981 | S. cerevisiae deletion strains, locus YOR329C, strain SCD5, stronger effect = lower value 0.977 | S. cerevisiae deletion strains, locus YPL209C, strain IPL1, stronger effect = lower value 0.97 | S. cerevisiae deletion strains, locus YPR025C, strain CCL1, stronger effect = lower value 0.973 | S. cerevisiae deletion strains, locus YPR106W, strain ISR1, stronger effect = lower value 0.994 | S. cerevisiae deletion strains, locus YPR111W, strain DBF20, stronger effect = lower value 0.982 | S. cerevisiae deletion strains, strain NNK1, stronger effect = lower value 0.996 | S. cerevisiae deletion strains, strain TSCII, stronger effect = lower value 0.977
active: S. cerevisiae deletion strains, locus YDL214C, strain PRR2, stronger effect = lower value 0.319 | S. cerevisiae deletion strains, locus YDR477W, strain SNF1, stronger effect = lower value 0.428 | S. cerevisiae deletion strains, locus YER123W, strain YCK3, stronger effect = lower value 0.199 | S. cerevisiae deletion strains, locus YER133W, strain GLC7, stronger effect = lower value 0.485 | S. cerevisiae deletion strains, locus YFR019W, strain FAB1, stronger effect = lower value 0.264 | S. cerevisiae deletion strains, locus YGR040W, strain KSS1, stronger effect = lower value 0.413 | S. cerevisiae deletion strains, locus YGR052W, strain FMP48, stronger effect = lower value 0.315 | S. cerevisiae deletion strains, locus YGR092W, strain DBF2, stronger effect = lower value 0.266 | [1] 0.335 | [2] 0.324 | S. cerevisiae deletion strains, locus YHR082C, strain KSP1, stronger effect = lower value 0.353 | S. cerevisiae deletion strains, locus YHR205W, strain SCH9, stronger effect = lower value 0.446 | [3] 0.256 | S. cerevisiae deletion strains, locus YJL157C, strain FAR1, stronger effect = lower value 0.315 | S. cerevisiae deletion strains, locus YJR066W, strain TOR1 (second series), stronger effect = lower value 0.286 | [4] 0.302 | S. cerevisiae deletion strains, locus YKL048C, strain ELM1, stronger effect = lower value 0.545 | S. cerevisiae deletion strains, locus YKL067W, strain YNK1, stronger effect = lower value 0.335 | S. cerevisiae deletion strains, locus YKL101W, strain HSL1, stronger effect = lower value 0.378 | S. cerevisiae deletion strains, locus YKL203C, strain TOR2, stronger effect = lower value 0.491 | [5] 0.284 | S. cerevisiae deletion strains, locus YLR133W, strain CKI1, stronger effect = lower value 0.397 | S. cerevisiae deletion strains, locus YLR403W, strain SFP1, stronger effect = lower value 0.482 | S. cerevisiae deletion strains, locus YML070W, strain DAK1, stronger effect = lower value 0.297 | S. cerevisiae deletion strains, locus YMR205C, strain PFK2 (second series), stronger effect = lower value 0.461 | S. cerevisiae deletion strains, locus YNL020C, strain ARK1, stronger effect = lower value 0.342 | [6] 0.274 | S. cerevisiae deletion strains, locus YNL307C, strain MCK1 (second series), stronger effect = lower value 0.233 | S. cerevisiae deletion strains, locus YOL136C, strain PFK27, stronger effect = lower value 0.316 | S. cerevisiae deletion strains, locus YOR061W, strain CKA2, stronger effect = lower value 0.355 | S. cerevisiae deletion strains, locus YOR119C, strain RIO1, stronger effect = lower value 0.467 | [7] 0.315 | S. cerevisiae deletion strains, locus YPL031C, strain PHO85, stronger effect = lower value 0.422 | S. cerevisiae deletion strains, locus YPL153C, strain RAD53, stronger effect = lower value 0.337 | S. cerevisiae deletion strains, locus YPL204W, strain HRR25, stronger effect = lower value 0.399 | [8] 0.368

O=[N+]([O-])c1ccc(C(O)C(O)CO)cc1 (stereo unspecified)
inactive: S. cerevisiae deletion strains, locus YAL013W, strain DEP1, stronger effect = lower value 0.974 | S. cerevisiae deletion strains, locus YBR229C, strain ROT2, stronger effect = lower value 0.981 | [9] 1.01 | S. cerevisiae deletion strains, locus YDR150W, strain NUM1, stronger effect = lower value 1 | S. cerevisiae deletion strains, locus YEL061C, strain CIN8, stronger effect = lower value 1 | S. cerevisiae deletion strains, locus YGR078C, strain PAC10, stronger effect = lower value 0.996 | [1] 1.07 | S. cerevisiae deletion strains, locus YHR087W, strain rtc3, stronger effect = lower value 0.958 | S. cerevisiae deletion strains, locus YJL187C, strain SWE1, stronger effect = lower value 0.993 | S. cerevisiae deletion strains, locus YJR043C, strain POL32, stronger effect = lower value 0.987 | S. cerevisiae deletion strains, locus YJR075W, strain HOC1, stronger effect = lower value 0.988 | S. cerevisiae deletion strains, locus YLR039C, strain RIC1, stronger effect = lower value 0.974 | S. cerevisiae deletion strains, locus YLR058C, strain SHM2 (second series), stronger effect = lower value 0.988 | S. cerevisiae deletion strains, locus YLR085C, strain ARP6, stronger effect = lower value 0.986 | S. cerevisiae deletion strains, locus YLR262C, strain YPT6, stronger effect = lower value 0.963 | S. cerevisiae deletion strains, locus YML094W, strain GIM5, stronger effect = lower value 0.99 | S. cerevisiae deletion strains, locus YMR219W, strain ESC1, stronger effect = lower value 0.994 | S. cerevisiae deletion strains, locus YMR263W, strain SAP30, stronger effect = lower value 1 | S. cerevisiae deletion strains, locus YMR307W, strain GAS1, stronger effect = lower value 0.959 | S. cerevisiae deletion strains, locus YNL153C, strain GIM3, stronger effect = lower value 0.987 | S. cerevisiae deletion strains, locus YNL298W, strain CLA4 (second series), stronger effect = lower value 0.961 | S. cerevisiae deletion strains, locus YNL322C, strain KRE1, stronger effect = lower value 0.996 | S. cerevisiae deletion strains, locus YNR030W, strain Alg12, stronger effect = lower value 0.983 | S. cerevisiae deletion strains, locus YPL055C, strain LGE1, stronger effect = lower value 0.971 | S. cerevisiae deletion strains, locus YPL241C, strain CIN2, stronger effect = lower value 1 | S. cerevisiae deletion strains, locus YPR135W, strain CTF4, stronger effect = lower value 1.02 | S. cerevisiae strains, strain wild type, stronger effect = lower value 0.979
